A word on the AC50: it is the concentration at which the activity in the assay is half-maximal.

Consider six compounds from PubChem BioAssay (EPA / NIEHS).

What all share (conditions): mRNA level, 48 h; actives raise or lower the signal
Read-out in assay [1]: Peroxisomal acyl-coenzyme A oxidase 1 (ACOX1) gene, ACOX1 (gene 51)
As to the kind of experiment: LTEA_HepaRG_ACOX1: Life Technologies and Expression Analysis (LTEA) Assay for Peroxisomal acyl-coenzyme A oxidase 1 (ACOX1) gene using HepaRG (AID 2283467). The essentials: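 Human HepaRG hepatic cultures, 48 h treatment with test chemicals up to 100 uM. ACOX1 expression read by qRT-PCR relative to 0.5% DMSO vehicle.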

Read-out in assay [2]: Alkaline Phosphatase, Placental (ALPP) gene, ALPP (gene 250)
As to the kind of experiment: LTEA_HepaRG_ALPP: Life Technologies and Expression Analysis (LTEA) Assay for Alkaline Phosphatase, Placental (ALPP) gene using HepaRG (AID 2283468). Summed up:
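Expression of ALPP was quantified by qRT-PCR against three housekeeping genes in human HepaRG cultures treated for 48 h with an eight-point concentration series up to 100 uM. Activity in either direction was fitted relative to 0.5% DMSO.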

Read-out in assay [3]: Bcl-2 (BAD) gene, BAD (gene 572)
The assay can be described thus: LTEA_HepaRG_BAD: Life Technologies and Expression Analysis (LTEA) Assay for Bcl-2 (BAD) gene using HepaRG (AID 2283469). Summed up:
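Activity values reflect up- or down-regulation of BAD mRNA in human HepaRG hepatic cells treated 48 h in serum-free medium, with eight-point half-log dosing capped at 100 uM and 0.5% DMSO vehicle.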

Read-out in assay [4]: Bcl-2 (BAX) gene, BAX (gene 581)
As to the kind of experiment: LTEA_HepaRG_BAX: Life Technologies and Expression Analysis (LTEA) Assay for Bcl-2 (BAX) gene using HepaRG (AID 2283470). The essentials:
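qRT-PCR read-out of BAX mRNA, normalized to three housekeeping genes, after 48 h chemical exposure of human HepaRG cells in serum-free induction medium; eight-point half-log series, top 100 uM, 0.5% DMSO vehicle; bidirectional fit versus DMSO.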

Read-out in assay [5]: adenosine kinase (ADK) gene, ADK (gene 132)
The assay can be described thus: LTEA_HepaRG_ADK: Life Technologies and Expression Analysis (LTEA) Assay for adenosine kinase (ADK) gene using HepaRG (AID 2283471). The essentials:
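Differentiated HepaRG cells dosed 48 h in serum-free induction medium, 0.5% DMSO vehicle, eight half-log concentrations from 100 uM, in duplicate. ADK mRNA by TaqMan qRT-PCR normalised to ACTB, GAPDH, POLR2A; bidirectional fit versus DMSO.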

Read-out in assay [6]: Alpha-fetoprotein (AFP) gene, AFP (gene 174)
As to the kind of experiment: LTEA_HepaRG_AFP: Life Technologies and Expression Analysis (LTEA) Assay for Alpha-fetoprotein (AFP) gene using HepaRG (AID 2283472). The essentials: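 qRT-PCR (Fluidigm TaqMan) readout of AFP transcript, normalized to three housekeeping genes, fitted bidirectionally against 0.5% DMSO baseline. HepaRG cells received chemicals for 48 h in serum-free induction medium, top concentration 100 uM, half-log steps.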

Read-out in the next assay: BCL2L11 (gene 10018)
The assay can be described thus: LTEA_HepaRG_BCL2L11: Life Technologies and Expression Analysis (LTEA) Assay for Bcl-2 (BCL2L11) gene using HepaRG (AID 2283473). Summed up: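 Cells were plated, cultured 48 h, switched to serum-free induction medium, then dosed in duplicate for 48 h at eight half-log concentrations up to 100 uM. Lysates underwent RNA isolation and TaqMan qRT-PCR; gain or loss versus DMSO was fitted.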

Read-out in assay [7]: Apolipoprotein A-V (APOA5) gene, APOA5 (gene 116519)
The assay can be described thus: LTEA_HepaRG_APOA5: Life Technologies and Expression Analysis (LTEA) Assay for Apolipoprotein A-V (APOA5) gene using HepaRG (AID 2283474). The essentials: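 Human liver HepaRG cells are treated 48 h with test chemicals (100 uM top, half-log dilutions, 0.5% DMSO). APOA5 mRNA induction or loss is measured by qRT-PCR relative to vehicle.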

Read-out in assay [8]: Apoptosis regulator Bcl-2 (Homo sapiens) (UniProt P10415)
As to the kind of experiment: LTEA_HepaRG_BCL2: Life Technologies and Expression Analysis (LTEA) Assay for Bcl-2 gene using HepaRG (AID 2283475). The essentials:
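qRT-PCR read-out (Fluidigm TaqMan) of BCL2 transcript, normalised to three housekeeping genes, after 48 h chemical exposure of HepaRG cells; 8-point half-log series, top 100 uM, 0.5% DMSO vehicle. Gain or loss of signal fitted relative to DMSO baseline.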

Read-out in assay [9]: Bcl-2 (BID) gene, BID (gene 637)
As to the kind of experiment: LTEA_HepaRG_BID: Life Technologies and Expression Analysis (LTEA) Assay for Bcl-2 (BID) gene using HepaRG (AID 2283476). The essentials: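 HepaRG, 48 h exposure, 8-pt half-log series, top 100 uM, 0.5% DMSO vehicle, duplicates. Readout: BID mRNA by TaqMan qRT-PCR; housekeeping-normalized; bidirectional curve fit vs DMSO baseline.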

Read-out in another assay: Caspase-3 (Homo sapiens) (UniProt P42574)
As to the kind of experiment: LTEA_HepaRG_CASP3: Life Technologies and Expression Analysis (LTEA) Assay for cysteine-aspartic acid protease (CASP3) using HepaRG (AID 2283477). Summed up: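 In HepaRG liver cells dosed for 48 h at up to 100 uM (eight-point, duplicate), CASP3 expression changes are scored by qRT-PCR. Activity is fitted in both directions with 0.5% DMSO as baseline.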

Read-out in assay [10]: Cytochrome P450 (CYP24A1), CYP24A1 (gene 1591)
As to the kind of experiment: LTEA_HepaRG_CYP24A1: Life Technologies and Expression Analysis (LTEA) Assay for Cytochrome P450 (CYP24A1) using HepaRG (AID 2283478). Summed up: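 Human liver HepaRG cultures receive each chemical for 48 h across an eight-point half-log series topping at 100 uM in 0.5% DMSO. Induction or suppression of CYP24A1 mRNA is scored relative to vehicle after housekeeping-gene normalization.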

Read-out in assay [11]: Cytochrome P450 (CYP1A2), CYP1A2 (gene 1544)
As to the kind of experiment: LTEA_HepaRG_CYP1A2: Life Technologies and Expression Analysis (LTEA) Assay for Cytochrome P450 (CYP1A2) using HepaRG (AID 2283479).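 As to AC50: TaqMan qRT-PCR transcript level normalized to ACTB GAPDH and POLR2A.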 Summed up: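 Assesses CYP1A2 mRNA in human HepaRG liver cells after 48 h chemical exposure at up to 100 uM. Values come from qRT-PCR with bidirectional curve fitting relative to DMSO.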

Read-out in assay [12]: cysteine-aspartic acid protease (CASP8), CASP8 (gene 841)
As to the kind of experiment: LTEA_HepaRG_CASP8: Life Technologies and Expression Analysis (LTEA) Assay for cysteine-aspartic acid protease (CASP8) using HepaRG (AID 2283480). Summed up: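 Concentration-response in duplicate up to 100 uM (half-log steps, 0.5% DMSO) on differentiated HepaRG cultures for 48 h. Expression change of CASP8 mRNA is determined by TaqMan qRT-PCR with housekeeping-gene normalization.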

Read-out in assay [13]: Cytochrome P450 (CYP2B6), CYP2B6 (gene 1555)
As to the kind of experiment: LTEA_HepaRG_CYP2B6: Life Technologies and Expression Analysis (LTEA) Assay for Cytochrome P450 (CYP2B6) using HepaRG (AID 2283481). Summed up:
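Using 48 h treatment of HepaRG cells in serum-free induction medium, concentrations spanned half-log steps from 100 uM in 0.5% DMSO vehicle. CYP2B6 mRNA induction or loss is scored by qRT-PCR against DMSO.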

Read-out in assay [14]: Cytochrome P450 2C19 (Homo sapiens) (UniProt P33261)
The assay can be described thus: LTEA_HepaRG_CYP2C19: Life Technologies and Expression Analysis (LTEA) Assay for CYP2C19 using HepaRG (AID 2283482). The essentials:
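Human HepaRG liver cells received test chemicals for 48 h (highest 100 uM, half-log dilutions in 0.5% DMSO). CYP2C19 mRNA induction or loss is read by multiplexed qRT-PCR and fitted in both directions versus vehicle.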

Read-out in a further assay: CYP2C8 (gene 1558)
As to the kind of experiment: LTEA_HepaRG_CYP2C8: Life Technologies and Expression Analysis (LTEA) Assay for CYP2C8 using HepaRG (AID 2283483). The essentials: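 This is a transcriptional endpoint in HepaRG cultures: 48 h exposure, highest concentration 100 uM. CYP2C8 mRNA is quantified by TaqMan qRT-PCR.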

Read-out in another assay: CYP2C9 (gene 1559)
The assay can be described thus: LTEA_HepaRG_CYP2C9: Life Technologies and Expression Analysis (LTEA) Assay for CYP2C9 using HepaRG (AID 2283484). The essentials:
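Eight-point concentration-response (highest 100 uM, half-log dilutions) in HepaRG cells for 48 h; CYP2C9 expression by qRT-PCR normalized to ACTB, GAPDH, POLR2A. Bidirectional fit, DMSO baseline.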

Read-out in the next assay: CYP2E1 (gene 1571)
The assay can be described thus: LTEA_HepaRG_CYP2E1: Life Technologies and Expression Analysis (LTEA) Assay for CYP2E1 using HepaRG (AID 2283485). Summed up: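 CYP2E1 transcript was measured by TaqMan qRT-PCR in human HepaRG cultures after 48 h chemical exposure (top 100 uM, half-log steps, 0.5% DMSO vehicle). Housekeeping-gene normalization; gain or loss fitted relative to DMSO baseline.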

Read-out in the next assay: CYP4A11 (gene 1579)
As to the kind of experiment: LTEA_HepaRG_CYP4A11: Life Technologies and Expression Analysis (LTEA) Assay for CYP4A11 using HepaRG (AID 2283486). The essentials: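 Readout is CYP4A11 mRNA induction or suppression (qRT-PCR, ACTB/GAPDH/POLR2A normalization) in human HepaRG cells after 48 h chemical treatment, concentrations to 100 uM in 0.5% DMSO, fitted bidirectionally against vehicle.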

Calls of active or inactive are those of the source. The calls were made as follows: active = hit-call score of the fitted dose curve at least 0.9, where 1 is the maximum; inactive = score below 0.9.

Chain of Cytochrome P450 2C19 (Homo sapiens) (P33261 whole entry, looked up): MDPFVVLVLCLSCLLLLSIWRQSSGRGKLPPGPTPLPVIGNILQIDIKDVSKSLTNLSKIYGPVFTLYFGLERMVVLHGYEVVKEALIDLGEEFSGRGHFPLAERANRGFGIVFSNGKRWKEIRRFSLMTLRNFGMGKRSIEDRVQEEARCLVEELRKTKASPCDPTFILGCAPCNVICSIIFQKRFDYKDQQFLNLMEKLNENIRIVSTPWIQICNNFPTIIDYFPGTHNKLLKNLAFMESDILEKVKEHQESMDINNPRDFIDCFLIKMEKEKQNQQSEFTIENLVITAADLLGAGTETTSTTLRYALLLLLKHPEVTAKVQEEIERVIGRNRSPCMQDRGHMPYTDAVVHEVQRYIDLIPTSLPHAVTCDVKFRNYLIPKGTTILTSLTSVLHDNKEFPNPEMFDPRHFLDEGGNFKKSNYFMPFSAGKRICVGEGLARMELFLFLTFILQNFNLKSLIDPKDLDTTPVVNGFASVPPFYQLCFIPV
Chain of Apoptosis regulator Bcl-2 (Homo sapiens) (P10415 whole entry, looked up): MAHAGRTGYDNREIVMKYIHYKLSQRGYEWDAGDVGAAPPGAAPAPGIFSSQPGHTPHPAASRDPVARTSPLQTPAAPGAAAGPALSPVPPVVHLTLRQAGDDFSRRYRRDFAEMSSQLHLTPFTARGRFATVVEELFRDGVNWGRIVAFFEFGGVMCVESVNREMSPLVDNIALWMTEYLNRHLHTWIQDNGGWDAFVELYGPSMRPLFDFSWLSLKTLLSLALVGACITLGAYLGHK
Chain of Caspase-3 (Homo sapiens) (P42574 whole entry, looked up): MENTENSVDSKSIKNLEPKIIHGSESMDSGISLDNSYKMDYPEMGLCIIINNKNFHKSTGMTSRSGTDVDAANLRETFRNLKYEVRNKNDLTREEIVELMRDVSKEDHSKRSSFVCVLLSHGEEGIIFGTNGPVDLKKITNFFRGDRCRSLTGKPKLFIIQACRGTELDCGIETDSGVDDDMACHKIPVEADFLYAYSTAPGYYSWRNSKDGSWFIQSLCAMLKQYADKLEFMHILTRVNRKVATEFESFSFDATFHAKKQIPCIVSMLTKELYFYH

Regarding `O=C(O)CC(O)(CC(=O)O)C(=O)O`, the outcome in [1], in assay [2], in assay [3], in assay [4], in assay [5] and in assay [6] was inactive. The compound was called inactive (in the assay with BCL2L11 (gene 10018); in [7]; in [8]; in assay [9]; with Caspase-3 (Homo sapiens); in assay [10]). Besides, the result (in [11]; in assay [12]; in assay [13]; in assay [14]; in the assay with CYP2C8 (gene 1558); with CYP2C9 (gene 1559)) was inactive. Moreover, the call in the assay with CYP2E1 (gene 1571) and with CYP4A11 (gene 1579) was inactive.

Consider `CC(C)(O)c1ccc(CNC(=O)c2cccnc2Oc2ccc(F)cc2)cc1`, for which the call in assay [1], in [2], in assay [3], in [4], in [5] and in assay [6] was inactive. In addition, the compound was classed as inactive (in the assay with BCL2L11 (gene 10018); in assay [7]; in assay [8]; in assay [9]; in the assay with Caspase-3 (Homo sapiens); in [10]). Also, the compound was called inactive (in assay [11]; in assay [12]; with CYP2C8 (gene 1558); in the assay with CYP2C9 (gene 1559)). For the same compound, the concentration at half-maximal activity (AC50) was 0.432 µM (active) in assay [13], 8.99 µM (active) in assay [14], 37.9 µM (active) with CYP2E1 (gene 1571) and 10.2 µM (active) with CYP4A11 (gene 1579).

`CO[C@@H]1COCC[C@@H]1N[C@@H]1CC[C@@](C(=O)N2CCc3ncc(C(F)(F)F)cc3C2)(C(C)C)C1`: the outcome in [1], in [2], in assay [3], in assay [4], in assay [5] and in assay [6] was inactive. For the same compound, the result (with BCL2L11 (gene 10018); in assay [7]; in [8]; in [9]; with Caspase-3 (Homo sapiens); in assay [10]) was inactive. Also, the compound was called inactive (in [12]; in assay [13]; in [14]; in the assay with CYP2C8 (gene 1558); in the assay with CYP2C9 (gene 1559); in the assay with CYP2E1 (gene 1571)). In addition, the compound was classed as inactive with CYP4A11 (gene 1579).

For `CC(=O)OC1CC(C)OC(C)O1` (stereo unspecified), the outcome in assay [1], in assay [2], in assay [3], in [4], in assay [5] and in assay [6] was inactive. The compound was classed as inactive (in the assay with BCL2L11 (gene 10018); in assay [7]; in [8]; in assay [9]; with Caspase-3 (Homo sapiens); in assay [10]). Further, the outcome (in assay [12]; in assay [14]; with CYP2C8 (gene 1558); with CYP2C9 (gene 1559); with CYP2E1 (gene 1571); with CYP4A11 (gene 1579)) was inactive. For the same compound, the AC50 in assay [11] is 50 µM (active).

In the case of `Oc1ccccc1O`, the outcome in assay [1], in assay [2], in assay [3], in assay [4], in assay [5] and in assay [6] was inactive. Besides, the compound was called inactive (with BCL2L11 (gene 10018); in assay [7]; in assay [8]; in assay [9]; in the assay with Caspase-3 (Homo sapiens); in [10]). For the same compound, the compound was classed as inactive (in assay [11]; in assay [12]; in assay [14]; with CYP2C8 (gene 1558); in the assay with CYP2C9 (gene 1559); in the assay with CYP2E1 (gene 1571)). The compound was classed as inactive with CYP4A11 (gene 1579).

As to `OCC(O)CO`, the compound was classed as inactive in [1], in assay [2], in assay [3], in [4], in [5] and in assay [6]. Further, the result (with BCL2L11 (gene 10018); in assay [7]; in [8]; in [9]; with Caspase-3 (Homo sapiens); in assay [10]) was inactive. For the same compound, the result (in assay [11]; in [12]; in assay [14]; in the assay with CYP2C8 (gene 1558); with CYP2C9 (gene 1559); with CYP2E1 (gene 1571)) was inactive. Besides, the outcome with CYP4A11 (gene 1579) was inactive.
